High-throughput results (PubChem)
ALR H2O2 inh – blocks human ALR sulfhydryl oxidase activity. P55789. purified ALR, DTT oxidation, H2O2 HRP-luminol luminescence. inhibition, % (test concentration not listed). 290,000 tested, 3.8% active;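 active = mean replicate inhibition above about 79%, with every replicate also reaching it, limit read from the data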
Target sequence (P55789 whole entry, looked up): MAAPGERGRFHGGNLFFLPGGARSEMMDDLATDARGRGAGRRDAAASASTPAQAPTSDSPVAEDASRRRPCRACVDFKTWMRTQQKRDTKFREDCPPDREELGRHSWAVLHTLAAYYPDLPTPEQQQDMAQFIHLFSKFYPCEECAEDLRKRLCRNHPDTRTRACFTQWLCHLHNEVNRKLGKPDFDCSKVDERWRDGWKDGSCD
Mot1-301 SUMO – SUMOylation pathway inhibition by Mot1-301 growth rescue | S. cerevisiae Mot1-301 growth rescue, ATP luminescence, 38.5C; percent above DMSO median, 100 means doubled | growth rescue, % at 18.8 µM | 320,000 tested, 1% active;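 active = every valid replicate shows activation above 250% relative to neutral control wells; inactive = the rest, any valid replicate at or below 250%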;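 note: OY570 slx delta 5 strain wells were the positive control but not used for scaling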
VLA-4 inh – inhibition in a human VLA-4 binding assay; VLA-4 expressing cells, ligand binding flow cytometry; inhibition, % (about 7 µM as worked out from the volumes in the protocol); 330,000 tested, 0.2% active; AID 2557; in the data active = inhibition above about 50%
Efflux pump mplx – antifungal efflux pump inhibition, Nile Red retention; S. cerevisiae Candida pump triplex; 330,000 tested, 0.44% active; inhibition, % at 10 µM; AID 485275;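 active = plate passing quality check with inhibition over a set limit, or well fluorescence over plate mean plus 4 SD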;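 note: Nile Red retained in pooled yeast measured as flow cytometry median fluorescence; 0% = buffer negative control and 100% = Enniatin B positive control; higher means more Nile Red kept so more efflux inhibition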
A1 inh – inhibitors of the anti-apoptotic protein A1, read as caspase activation. MEF A1-2A-BIM cells, Caspase-Glo 3/7 luminescence, 3 h; percent of clofoctol response, vehicle zero. caspase activation, % (concentration not given with the values). 330,000 tested, 0.066% active;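 active = over half of replicate activation scores above 10%, or exactly half above 10 with the replicate mean above 10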
AHR activator – activators of human aryl hydrocarbon receptor. AID 2796. AHR-responsive luciferase reporter cells, luminescence. activation, % at 5 µM. 320,000 tested, 2.5% active; in the data active = activation above about 47%;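 note: 0% = vehicle wells and 100% = reference agonist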
Active calls of the source: *; / = not tested or not shown. Compounds with a hit are over-represented: about 7.2% of the library has one in this group of screens.

SMILES	ALR H2O2 inh	Mot1-301 SUMO	VLA-4 inh	Efflux pump mplx	A1 inh	AHR activator
COc1ccc(CCNC2CCCCC2)cc1	-11	/	12	0	1	1
NNC(=O)c1ccc(O)cc1	95*	6	-8	0	0	-2
CC1CCCN(C(=O)CCl)C1 (stereo not drawn)	-6	-15	56*	0	-1	1
COC(=O)C1=C(c2ccc(F)cc2OCc2ccccc2)C[C@@H]2CC[C@H]1N2C(=O)NCc1cc(C)oc1C(F)(F)F	-6	3	8	0	-1	-2
CCN(CC)P(=S)(c1c(C)nc2ccccn12)c1c(C)nc2ccccn12	3	-21	15	0	1	-1
CC1=NN(c2ccccc2)C(=O)C1/C=C1/C(=O)NC(=O)N(c2cc(C)cc(C)c2)C1=O (stereo not drawn)	87*	/	-17	0	-2	9
Cc1[nH]c2ccccc2c1/C=N/O	96*	-1	49	0	1	3
C=CCn1c(O)c(/C=N/N2CCCCC2)c(=O)[nH]c1=O	36	8	7	0	0	1
COc1ccccc1OCC(=O)N1CCCC(N2CCN(c3ccc(F)cc3)CC2)C1 (stereo not drawn)	95*	0	8	0	-1	/
O=C1C2CCN(CC2)[C@@H]1Cc1ccc2ccccc2c1O	81*	-12	1	0	0	9
COC(=O)C1=C(c2ccc3ccccc3c2)C[C@@H]2CC[C@H]1N2C(=O)NC(C)C	6	2	3	0	1	0
O=C(O)Cn1cc(/C=C2\C(=O)NC(=O)N(Cc3ccco3)C2=O)c2ccccc21	98*	11	5	0	1	17
O=C(CSC1c2ccccc2-c2ccccc21)N/N=C/c1ccc(C(=O)O)cc1	-5	26	-2	0	1	3
Cn1c(O)c(C=Nc2ccccc2Sc2ccccc2)c(=O)n(C)c1=O	/	241	-2	-1	0	0
O=C(NC1(C(F)(F)F)Oc2ccc(Cl)cc2O1)N1CCC2(CC1)OCCO2 (stereo not drawn)	99*	-5	11	0	0	2
Cc1ccccc1-n1c(O)c(/C=N/c2nccs2)c(=O)[nH]c1=O	5	-2	-11	0	1	0
CCOC(=O)c1c(C)n(Cc2ccco2)c2ccc(O)cc12	-5	-22	3	0	1	47*
O=c1[nH]c(=S)n(C2CC2)c(O)c1/C=N/Nc1cccc2ccccc12	-5	-16	-70	0	1	76*
O=C1NC(=S)NC(=O)C1=Cc1ccc(Br)s1	64	-28	32	0	0	1
CNC(C(=O)c1ccccc1)C(OC(C)=O)c1cccc([N+](=O)[O-])c1 (stereo not drawn)	10	-2	4	0	2	0
Cn1cnc([N+](=O)[O-])c1Sc1ccc([N+](=O)[O-])cc1	97*	4	-3	0	0	1
CCCN1CCc2cc(O)cc3c2[C@H]1Cc1ccc(O)c(O)c1-3	99*	-6	15	0	0	10
Cc1ccccc1-n1c(O)c(/C=C2/C(c3ccccc3)=Nc3ccccc32)c(=O)[nH]c1=O	30	4	-8	0	0	33
Cc1nc2ccccc2c(=O)n1/N=C/c1cc(Br)cc(Br)c1O	1	62	-9	0	0	5
NCCc1ccc(O)cc1	/	-5	0	0	/	-3
SMILES	ALR H2O2 inh	Mot1-301 SUMO	VLA-4 inh	Efflux pump mplx	A1 inh	AHR activator
CNS(=O)(=O)c1ccc(-c2ccc(C=C3C(=O)NC(=O)NC3=O)o2)cc1	88*	-11	-3	0	0	1
N[C@@H](Cc1ccccc1)C(=O)N1C[C@H]2C[C@@H](C1)c1cccc(=O)n1C2	/	16	-15	0	1	0
CCC(C)N1C(=O)/C(=C/c2ccc3c(c2)CCN3CCCCl)C(=O)NC1=S (stereo not drawn)	98*	-13	-286	0	0	6
Cc1c(C(=O)C(=O)N2CCC3(CC2)OCCO3)c2ccccc2n1C	2	-1	-13	0	-2	0
Cc1ccc(Sc2ccc(C=C3C(=O)N(C)C(=O)N(C)C3=O)o2)cc1	97*	9	-7	0	1	0
Cc1oc(-c2ccccc2F)nc1CS(=O)CC(=O)N1CCC2(CC1)OCCO2 (stereo not drawn)	99*	-15	-8	0	1	3
CCCCCc1nc2c(c(=O)c3ccccc3n2C)c(=O)n1C1CCCCCC1	-3	22	-5	1	0	3
O=C(NC1(C(F)(F)F)Oc2ccccc2O1)N1CCC2(CC1)OCCO2	-26	-18	1	0	-1	1
C[C@@H](N)Cc1cnc[nH]1	-7	75	-6	0	-1	-2
O=C(CSC1c2ccccc2-c2ccccc21)N/N=C/c1ccccc1O	98*	19	-3	0	-2	7
NP(=O)(OCC(F)(F)F)Oc1ccccc1 (stereo not drawn)	/	328	-14	0	0	0
CCn1cc(C(=O)c2cccs2)c2ccccc21	3	187	4	0	1	49*
CCCCn1c(=O)c(C(=O)Nc2ccccc2N)c(O)c2ccccc21	1	-1	-5	0	-1	48*
CCCCn1c(O)c(C=NCCCn2ccnc2)c(=O)[nH]c1=O	0	-2	0	0	0	11
CC1CCSP(=O)(Oc2ccccc2)O1 (stereo not drawn)	-5	-3	-5	0	0	0
CC(C)CCCn1c(O)c(/C=C2/C=CC=N2)c(=O)[nH]c1=O	98*	-10	4	0	0	3
C#CCN(C)[C@H](C)Cc1ccccc1	-2	-6	14	0	0	-2
CCOC(=O)Cc1csc(NC(=O)c2c(O)c3ccccc3n(CCC(C)C)c2=O)n1	-12	11	2	0	0	5
CC(C)(C)c1cc(C=C(C#N)C#N)cc(C(C)(C)C)c1O	17	-5	-32	0	0	1
Cc1oc(-c2ccc(Cl)cc2)nc1CS(=O)CC(=O)N1CCC2(CC1)OCCO2 (stereo not drawn)	99*	-4	0	0	1	2
